Test results as given in paper PMC6212790, “How bacterial xenogeneic silencer rok distinguishes foreign from self DNA in its resident genome”.
In all, about 33,000 sequences were measured (“e-score”: median about -0.037, highest 2% from about 0.34 on). Shown is part of a subset that was picked to be rich in the highest values.

Target: T1, GST-Rok (full length) (Bacillus subtilis subsp. subtilis str. …, UniProt O34857 1-191)
T1 sequence: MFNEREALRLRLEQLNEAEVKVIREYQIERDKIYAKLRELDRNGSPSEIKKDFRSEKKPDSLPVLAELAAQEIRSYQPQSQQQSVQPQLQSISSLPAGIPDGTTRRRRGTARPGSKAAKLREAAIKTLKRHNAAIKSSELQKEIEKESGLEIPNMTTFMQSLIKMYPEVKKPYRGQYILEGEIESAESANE
Assay: protein binding microarray; Rok is a gene silencer of Bacillus subtilis; high values mean tight binding
Details: protein: recombinant; tags: GST (pTH5325, pDEST15-Magic modified); dsDNA, one strand shown
How it was run: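 Each has a 25-mer constant primer and a 35-mer variable part from a de Bruijn sequence of order 10, covering every non-palindromic 8-mer at least 32 times (palindromic 16). Preference for each 8-mer is given as a rank-based, unitless enrichment score (E-score). Its range runs from 0.5 (most favored) to −0.5 (most disfavored).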

Row | Sequence | binding signal
1 | GACTTATA | 0.257 E-score
2 | AGATGTAA | 0.17 E-score
3 | GGTAGAGA | 0.0752 E-score
4 | AAATAGGC | 0.00361 E-score
5 | AGAATCTC | 0.0678 E-score
6 | AAAACTGT | -0.0241 E-score
7 | ATTTATAA | 0.333 E-score
8 | CACTACCG | 0.0654 E-score
9 | GTTAGTTA | 0.258 E-score
10 | GTCCCGGA | -0.141 E-score
11 | CCATATTA | 0.165 E-score
12 | AATTACCT | 0.357 E-score
13 | GTTGGTTA | 0.26 E-score
14 | TAAACTAA | 0.288 E-score
15 | TAACAGTA | 0.355 E-score
16 | CATAATTC | 0.126 E-score
17 | GTAATGAA | -0.0724 E-score
18 | GCATACTA | 0.325 E-score
19 | CGTATTTA | 0.261 E-score
20 | GATTTGTA | 0.249 E-score
21 | AGAACATG | 0.223 E-score
22 | TGTGAGAA | 0.216 E-score
23 | CAAGCAGC | -0.0674 E-score
24 | ATAGTTTG | 0.364 E-score
25 | CATATTTA | 0.324 E-score

Row | Sequence | binding signal
26 | ATTTAGTA | 0.363 E-score
27 | GCGATAAA | 0.182 E-score
28 | TACTTCGA | 0.332 E-score
29 | CCCAGGCA | -0.18 E-score
30 | CCGCTGAC | -0.15 E-score
31 | CTACTATC | 0.323 E-score
32 | GTAAAGAA | 0.0756 E-score
33 | AATTTACA | 0.305 E-score
34 | ACTAGTTA | 0.44 E-score
35 | GGTAGTCA | 0.125 E-score
36 | AGCAAACC | 0.0585 E-score
37 | CATATATG | 0.343 E-score
38 | AAGATGAC | 0.0776 E-score
39 | CGGTAATA | 0.372 E-score
40 | GTGTATTA | 0.205 E-score
41 | ACGTTGGA | -0.0982 E-score
42 | ACAGTGTC | 0.114 E-score
43 | CGTAGAAA | 0.359 E-score
44 | GTCAAAAC | 0.00409 E-score
45 | ACAGTATA | 0.343 E-score
46 | AATCAATG | 0.0424 E-score
47 | AACCTACG | 9.3e-05 E-score
48 | AAGTTGAT | 0.0883 E-score
49 | CCTATGCC | -0.0371 E-score
50 | CAACGACG | -0.1 E-score

Row | Sequence | binding signal
51 | AGGCAACG | -0.102 E-score
52 | ATACTAAA | 0.391 E-score
53 | AGTAGTTA | 0.434 E-score
54 | GATATCTA | 0.4 E-score
55 | CCCATTGA | -0.11 E-score
56 | ATTTCTAC | 0.408 E-score
57 | ATATCCTA | 0.36 E-score
58 | ATGGTATG | 0.0823 E-score
59 | CGATCTAG | 0.214 E-score
60 | CGTCGCAA | -0.166 E-score
61 | AATTATAA | 0.361 E-score
62 | AACTTCTA | 0.296 E-score
63 | AAACTATA | 0.396 E-score
64 | TAAAACAA | 0.203 E-score
65 | CATACATC | 0.158 E-score
66 | CTGACCAC | -0.141 E-score
67 | GAAATACA | 0.184 E-score
68 | CTTATGTA | 0.111 E-score
69 | ATAATTAG | 0.317 E-score
70 | ACCGTCGA | 0.0177 E-score
71 | GGGTAAAA | 0.184 E-score
72 | GAACTAGA | 0.36 E-score
73 | ACATAAAC | 0.257 E-score
74 | ATAGAAAC | 0.288 E-score
75 | ATATACCC | 0.188 E-score

Row | Sequence | binding signal
76 | CACGGTAG | 0.264 E-score
77 | TATTACGA | 0.296 E-score
78 | ATAAATAC | 0.276 E-score
79 | GCAGGGAA | -0.158 E-score
80 | ATCTATCA | 0.409 E-score
81 | AAGCGTCG | -0.184 E-score
82 | ACATCAAG | 0.00272 E-score
83 | AGCTACCG | 0.309 E-score
84 | GTATACGA | 0.179 E-score
85 | GCGCGGTA | 0.073 E-score
86 | CTAACTAC | 0.397 E-score
87 | CGGTAATC | -0.0198 E-score
88 | AAATCTAG | 0.35 E-score
89 | AATAGAAT | 0.329 E-score
90 | TACTATGA | 0.228 E-score
91 | ACAGAGGC | -0.125 E-score
92 | CACGTCAA | 0.00857 E-score
93 | CGTTCCTC | -0.0344 E-score
94 | CTTGTCTC | 0.0221 E-score
95 | CGTAAGGC | -0.174 E-score
96 | ACGTTCAA | -0.0397 E-score
97 | ATATTAAT | 0.345 E-score
98 | GAAGAGTA | 0.266 E-score
99 | CATTACCG | 0.00887 E-score
100 | CTATACAA | 0.296 E-score

Row | Sequence | binding signal
101 | GAAGCAAC | 0.0226 E-score
102 | GATAGTTA | 0.391 E-score
103 | CTAACATA | 0.186 E-score
104 | CACTACTG | -0.0214 E-score
105 | ATCGTTTA | -0.0103 E-score
106 | GGAAGCTA | 0.285 E-score
107 | AGACTGGA | -0.123 E-score
108 | CAAAGTTA | 0.0253 E-score
109 | CGAGCCAC | -0.119 E-score
110 | AACGGTTC | 0.108 E-score
111 | CTACTACA | 0.339 E-score
112 | CATGGTCA | -0.1 E-score
113 | AGAGCTGC | -0.0428 E-score
114 | TAATTTCA | 0.273 E-score
115 | TGCTGAAA | -0.0464 E-score
116 | AGGTCCAG | -0.187 E-score
117 | ATAGATAC | 0.331 E-score
118 | AGAAAGTC | 0.121 E-score
119 | GATCTGAA | -0.0373 E-score
120 | GGGATATA | 0.221 E-score
121 | CTTATTAC | 0.299 E-score
122 | AGCATGTC | 0.0983 E-score
123 | GGATACTA | 0.211 E-score
124 | CCAAGAAC | -0.19 E-score
125 | AAATAGTA | 0.42 E-score

Row | Sequence | binding signal
126 | AGAATCCT | 0.0705 E-score
127 | ATTACGAG | 0.154 E-score
128 | ATTGTTTC | 0.228 E-score
129 | CAATCTAC | 0.365 E-score
130 | ATCTAGCA | 0.339 E-score
131 | ATTATAAA | 0.157 E-score
132 | ACTAGACA | 0.054 E-score
133 | CTATGTCA | 0.225 E-score
134 | AATATTGT | 0.34 E-score
135 | AGTATACC | 0.164 E-score
136 | CCTATCTA | 0.34 E-score
137 | ACTTGATG | -0.00809 E-score
138 | ATTATACC | 0.269 E-score
139 | AGTAGAGA | 0.265 E-score
140 | AATAGTAG | 0.469 E-score
141 | AGTGGTAC | 0.191 E-score
142 | CATATGGA | -0.0847 E-score
143 | ACCTAAAA | 0.306 E-score
144 | GATAATAC | 0.187 E-score
145 | ATAATATC | 0.274 E-score
146 | TACTACAA | 0.357 E-score
147 | CTGGAAAG | -0.166 E-score
148 | CAACTACC | 0.303 E-score
149 | CTATGTTA | 0.285 E-score
150 | GGAATCTA | 0.363 E-score

Row | Sequence | binding signal
151 | ACTTACAT | 0.349 E-score
152 | CCATATCC | -0.0185 E-score
153 | AAATATAG | 0.317 E-score
154 | AAATTTAC | 0.336 E-score
155 | TTATATAA | 0.399 E-score
156 | CATACAAA | 0.288 E-score
157 | CTAATATA | 0.349 E-score
158 | ATATTTTG | 0.297 E-score
159 | CTCTAGCA | -0.115 E-score
160 | GAAGCTAC | 0.323 E-score
161 | CCTAATTC | 0.0288 E-score
162 | AGTTACTC | 0.188 E-score
163 | GAAGTAAA | 0.237 E-score
164 | ACGTAGAT | 0.222 E-score
165 | AACGACTC | -0.0273 E-score
166 | GGATAGTA | 0.208 E-score
167 | GGATCTTA | 0.0165 E-score
168 | TTTAGAAA | 0.183 E-score
169 | GCTCGAAC | -0.0353 E-score
170 | ACCCTCGC | -0.0467 E-score
171 | GATATCAA | 0.208 E-score
172 | AATTATAT | 0.407 E-score
173 | CATCGTTC | -0.0505 E-score
174 | CTACTGAA | 0.0898 E-score
175 | GTGACGTA | 0.0931 E-score

Row | Sequence | binding signal
176 | GACATATA | 0.277 E-score
177 | CTGAACTA | 0.203 E-score
178 | CTCTATTA | 0.0982 E-score
179 | GATAGTGA | 0.162 E-score
180 | GCGAAGTA | 0.155 E-score
181 | CACAAACA | 0.0611 E-score
182 | TAATAACA | 0.238 E-score
183 | AATTTTAG | 0.222 E-score
184 | AGGTCACT | -0.137 E-score
185 | GAAGAAGA | -0.113 E-score
186 | AGCTCCAG | -0.0852 E-score
187 | CAATTACC | 0.133 E-score
188 | TGTAGTAA | 0.349 E-score
189 | AGTTTCTC | 0.274 E-score
190 | GGTATTTA | 0.356 E-score
191 | AGTTAAAA | 0.197 E-score
192 | CTCTATAC | 0.033 E-score
193 | AGAATTCA | 0.0872 E-score
194 | ATAGGTAC | 0.219 E-score
195 | AAGTGACG | 0.0469 E-score
196 | TACCAAAA | 0.165 E-score
197 | ACCTTGGA | -0.145 E-score
198 | TGTATACA | 0.351 E-score
199 | ACATTGGT | 0.186 E-score
200 | GTCTACAC | -0.0482 E-score
